# Screening data: PubChem BioAssay, National Center for Advancing Translational Sciences (NCATS)
# SW480 rereplic – inducers of DNA re-replication in SW480 colon cancer cells; SW480 DNA re-replication, Hoechst DNA content imaging, 48 h; Potency, µM (doses to about 46.1 µM), for inactives: at the highest dose re-replication activation, usual class: activators; hit rate 1.8% among 340,000; further: % of control where 0% means no effect; nearly all actives have a fitted effect of over 55% in size
#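 Readout is total intensity of Hoechst-stained nuclei, excited at 405 nm and collected at 500-530 nm. Compound treatment lasted 48 hr at 37 C in 5% CO2 before staining.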
# KB-V1 MDR tox – kills drug-selected multidrug resistant KB-V1 cells; KB-V1 MDR cells viability, CellTiter-Glo, 72 h; Potency, µM (doses to about 46.1 µM), actives largely listed as cytotoxic; AID 1347076; hit rate 3.4% among 400,000; further: on the % scale 0 is the no-effect control and ±100 the full control effect; nearly all actives have a fitted effect of over 60% in size
#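 Cytotoxicity toward P-gp-expressing KB-V1 cells was determined as loss of CellTiter-Glo luminescence after 72 h at 37 degrees C. Compounds were tested in quantitative HTS format across a concentration range, with curves fitted to normalized data.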
# MCF10A rereplic – inducers of DNA re-replication in MCF 10A breast cells. MCF 10A DNA re-replication, Hoechst nuclear intensity, 48 h. Potency, µM (series often up to 46.1 µM), for the others: at the top dose activity, positive = re-replication, hits mostly activators. hit rate 2.9% among 350,000; further: % of control where 0% means no effect; nearly all actives have a fitted effect of over 50% in size
# ELG1 DNA repair – inhibitors of ELG1-dependent DNA repair in HEK293T cells. HEK293T ELG1-luciferase reporter, luminescence, 16 h; DNA damage induced by 5-fluorouridine. Potency, µM (doses to about 46.1 µM), without a hit: at the top dose activity change, negative = inhibition, hits mostly inhibitors. hit rate 2.3% among 330,000; further: on the % scale 0 is the no-effect control and ±100 the full control effect; nearly all actives have a fitted effect of over 55% in size
#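 Cells (2,000 per well) received 5-fluorouridine plus test compound or DMSO and were incubated 16 hr at 37 °C, 5% CO2. Luciferase activity was read by luminescence 30 min after ONE-Glo addition; signal suppression marked inhibition of damage-induced ELG1 function.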
# KB-3-1 tox – KB-3-1 parental cell cytotoxicity; Potency, µM (doses to about 46.1 µM), actives largely listed as cytotoxic; AID 1347075; hit rate 1.4% among 400,000; KB-3-1 viability, CellTiter-Glo ATP luminescence, 72 h; further: on the % scale 0 is the no-effect control and ±100 the full control effect; nearly all actives have a fitted effect of over 60% in size
#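 72 h, 37 °C compound treatment of KB-3-1 parental cells; CellTiter-Glo added, 10 min, luminescence read. Data corrected against DMSO-only plates and normalized before curve fitting.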
# * hit, by the source's call; i = inactive; ? = inconclusive; · = not tested or not shown. Shown are actives, neighbours in structure and some others; about 8.2% of the full set was active somewhere. The call rests on the fitted dose curve; in most records, active means well fitted curve in the direction sought with a large enough effect; inconclusive means small, poorly fitted or top-dose-only effect, or another doubt; inactive means no such curve, though single readings can be large; an effect the other way counts as inactive or inconclusive. Potency means the concentration at half of the fitted maximal effect.
SMILES,SW480 rereplic,KB-V1 MDR tox,MCF10A rereplic,ELG1 DNA repair,KB-3-1 tox
COc1ccc([C@H]2CC(=O)C=C(c3cccc(Cl)c3O)C2)cc1OC,-23%,i,-6%,?,i
COc1ccc(C2=NOC(Cn3nc(-c4ccccc4)cc3C(=O)NCc3cccs3)C2)cc1 (stereo not drawn),?,i,9%,12µM*,i
CC1CCN(S(=O)(=O)c2ccc(N3CCCCS3(=O)=O)cc2)CC1,·,i,·,·,i
c1ccc(COn2nnc3ccccc32)c(COn2nnc3ccccc32)c1,-7%,16µM*,?,?,i
NC(=O)C1CCN(c2ncc(-c3ccc4c(c3)OCO4)s2)CC1,·,i,·,·,i
CC(C)c1nc2sc3c(NCc4ccccc4)ncnc3c2c2c1COC(C)(C)C2,-6%,i,16%,?,i
CCCC(=O)Nc1nc(C)c(-c2csc(Nc3ccc(Cl)cc3)n2)s1,1%,i,?,?,?
Cc1ccc(C(=O)N(CN2CCCC2=O)c2ccc(F)cc2)cc1C,-13%,18µM*,3%,-5%,i
Cc1cccc2nc(Cn3c(=O)n(-c4ccccc4)c(=O)c4c5c(sc43)CCC5)cc(=O)n12,·,i,·,·,i
CCCc1nc2c3ccccc3ccn2c1Cc1ccccc1,·,?,·,·,i
O=C(CSc1nnc(COc2ccccc2)o1)Nc1ccc(F)cc1,1%,i,-2%,7%,i
Cn1c(=O)[nH]c(=O)c2c1nc(N1CCCCCC1)n2CCCSc1nc2ccccc2o1,-4%,?,-1%,23µM*,i
S=C(Nc1ccccc1Oc1ccccc1)Nc1cccc(Cl)c1Cl,-41%,21µM*,?,9%,23µM*
COC(=O)c1ccc(C(NC(=O)OCc2ccccc2)/C(F)=C/[C@@H](C)C(=O)NCc2ccc(-c3ccccc3)cc2)cc1 (stereo partly drawn),0%,i,?,25%,i
COC(=O)COc1ccc2occ(C(C)=O)c2c1,16µM*,i,8.2µM*,22%,i
O=C(Nc1ccccc1Cl)C1CCN(Cc2cnn(-c3ccccc3)c2-n2cccc2)CC1,13%,23µM*,?,?,18µM*
CCCNS(=O)(=O)c1ccc(CCC(=O)N2CCN(c3ccc(F)cc3)CC2)cc1,-3%,9.2µM*,24%,?,?
Cc1cccc(-c2nc3ccccc3n3c(-c4ccccc4)c4c(=O)n(C)c(=O)n(C)c4c23)c1,·,i,·,·,i
CN=CC1=C(O)c2ccccc2C1=O,28%,i,13µM*,18%,i
O=C(c1ccc(N2CCCC2=O)cc1)N1CCN(c2ccccc2F)CC1,-3%,i,0%,-2%,i
COc1ccc(CN2C(=O)CCC2(C)C(=O)NC2CCCCC2)c(OC)c1 (stereo not drawn),-5%,21µM*,-4%,-2%,i
COc1ccc(NC(=O)Cn2nnc(-c3ccccc3)c2COc2ccc(C(C)=O)cc2)cn1,·,i,·,·,i
Cc1ccc(CNCc2cc3c(C(C)(C)C)nn(-c4ccccc4)c3[nH]c2=O)cc1,?,23µM*,?,-13%,i
CCS(=O)(=O)N1CCc2cc(C(=O)NCc3ccccc3OC)ccc21,·,i,·,·,i
Cc1cc(N2C(=O)C(O)=C(C(=O)c3ccc(C)o3)C2c2cccc(Oc3ccccc3)c2)no1 (stereo not drawn),?,i,26µM*,4%,i
Cc1ccc(-n2c(C)cc(C(=O)COc3c(CO)cc(F)cc3CO)c2C)cc1C,5%,7.3µM*,?,?,i
O=C(CSc1ccc2c(c1)OCCO2)NCCc1ccc(Cl)cc1Cl,-45%,18µM*,17%,0%,i
COc1ccccc1Nc1nc(-c2c(C)[nH]c3ccccc23)cs1,10µM*,i,5.8µM*,?,i
Cc1ccc2c(C)c(C(=O)N3CCN(C4CCS(=O)(=O)C4)CC3)oc2c1C (stereo not drawn),?,?,-16%,0%,?
CN(C)c1ccc2nc3ccc(=O)cc-3sc2c1,·,16µM*,·,·,?
